Bioassay records deposited in PubChem BioAssay by National Center for Advancing Translational Sciences (NCATS).
Giardia FBPA inh = qHTS Assay for Inhibitors of Fructose-1,6-bisphosphate Aldolase from Giardia Lamblia; purified Giardia FBPA; hit rate 0.71% among 290,000; Potency, µM (series often up to 59.6 µM), usual class: inhibitors; AID 2451, 2010; note: nearly all actives have a fitted effect of over 55% in size
Target sequence (A8B2U2 whole entry, looked up): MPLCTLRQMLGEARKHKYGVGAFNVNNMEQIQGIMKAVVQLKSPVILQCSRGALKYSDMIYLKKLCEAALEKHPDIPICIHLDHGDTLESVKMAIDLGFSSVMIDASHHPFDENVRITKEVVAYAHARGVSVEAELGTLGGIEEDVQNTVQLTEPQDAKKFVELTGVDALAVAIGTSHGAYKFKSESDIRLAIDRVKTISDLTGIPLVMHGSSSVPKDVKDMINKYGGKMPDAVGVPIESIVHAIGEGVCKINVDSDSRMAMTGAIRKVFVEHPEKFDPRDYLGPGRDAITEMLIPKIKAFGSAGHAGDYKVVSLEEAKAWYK
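Giardia FBPA (40 nM reagent) was preincubated 10 min at RT with compound (up to 57.5 uM final), then substrate plus GAPDH/TPI/NAD/arsenate coupling system with diaphorase/resazurin was added; resorufin fluorescence (525/598 nm) was read after 20 min.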
Shiga inhibitor = A qHTS for Small Molecule Inhibitors of Shiga Toxin; Vero cells, Shiga toxin protein synthesis inhibition reporter; hit rate 9.2% among 290,000; AID 2315, 2010; inhibition, % at 38.7 µM; in the data active = inhibition mostly above about 28%, no sharp cut-off; inactive = mostly below about 43%
CHX counter = Cycloheximide Counterscreen for Small Molecule Inhibitors of Shiga Toxin; cell reporter, cycloheximide protein synthesis inhibition counterscreen; max response, %; hit rate 12% among 300,000; AID 2314, 2010; in the data active = max response mostly above about 13%, no sharp cut-off; inactive = mostly below about 14%; note: read at 38.3 µM for the half of the compounds with a filed dose
Sm TGR block = qHTS Assay for the Inhibitors of Schistosoma Mansoni Peroxiredoxins. Schistosoma mansoni thioredoxin glutathione reductase (TGR), Q962Y6. purified TGR, DTNB reduction, TNB absorbance 405 nm. Potency, µM (doses to about 114 µM), usual class: inhibitors. hit rate 3% among 360,000. AID 485364, 2010; note: nearly all actives have a fitted effect of over 60% in size
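First, TGR (20 nM dispensed) and NADPH were mixed with compound. Second, a 15 min room-temperature incubation followed. Third, further NADPH and then DTNB were added to start the reaction. Finally, TNB absorbance was monitored kinetically.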
LmPK inhibitor = qHTS Assay for Inhibitors of Leishmania Mexicana Pyruvate Kinase (LmPK) | Q27686 | purified LmPK, Kinase-Glo ATP luminescence, 1 h | Potency, µM (doses to about 57.5 µM), hits mostly inhibitors | hit rate 0.37% among 290,000 | AID 1721, 2009
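Purified LmPK (0.1 nM) with 0.5 mM PEP and 0.1 mM ADP in imidazole buffer pH 7.2 with MgCl2/KCl, 1 h at room temperature. ATP formed was read by luciferase luminescence and normalized to no-enzyme and uninhibited controls.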
TbPYK inhibitor = qHTS of Trypanosoma Brucei Inhibitors; Potency, µM (series often up to 76.8 µM), most hits filed as inhibitors; pyruvate kinase (Trypanosoma brucei), Q57TT1; hit rate 0.12% among 410,000; TbPYK enzyme, Kinase-Glo Plus ATP luminescence, 45 min; AID 624173, 2012; note: nearly all actives have a fitted effect of over 50% in size
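Luminescent Kinase-Glo Plus end-point after 45 min room-temperature reaction of T. brucei pyruvate kinase started with 130 uM ADP (final). Buffer TEA 50 mM pH 7.2 with KCl, MgCl2, BSA, Tween-20; titration-based qHTS with fitted concentration-effect curves.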
A number is an active result. The sample as a whole holds a higher share of hits than the screen did. Unless noted, calls come from the whole dose curve; as a rule, active = well fitted curve in the direction sought with a large enough effect; inconclusive = small, poorly fitted or top-dose-only effect, or another doubt; inactive = no such curve, though single readings can be large; an effect the other way counts as inactive or inconclusive.

Screening Cc1ccc(C)n1-n1cnc2sc(-c3ccccc3)cc2c1=O returned Giardia FBPA inh inactive, Shiga inhibitor inactive, CHX counter 14.3, Sm TGR block inactive, LmPK inhibitor inactive and TbPYK inhibitor inactive.
For Cc1csc(SCc2nnc(-c3ccc(Cl)cc3)o2)n1 the results were Giardia FBPA inh inactive, Shiga inhibitor 91, CHX counter 32, Sm TGR block inactive, LmPK inhibitor inactive and TbPYK inhibitor inactive.
Cc1cccc(CC(=O)NCC2CCCCC2)c1 was read as Giardia FBPA inh inactive, Shiga inhibitor 93, CHX counter 31, Sm TGR block inactive, LmPK inhibitor inactive and TbPYK inhibitor inactive.
`CC(C)c1ccc2nc(SCC(=O)NCC3CCCO3)c(C#N)cc2c1` (configuration not stated) gave Giardia FBPA inh inactive, Shiga inhibitor 71, CHX counter inactive, Sm TGR block inactive, LmPK inhibitor inactive and TbPYK inhibitor inactive.
For CCOC(=O)Cc1csc(NC(=O)CC)n1 the results were Giardia FBPA inh inactive, Shiga inhibitor inactive, CHX counter inactive, Sm TGR block inactive, LmPK inhibitor inactive and TbPYK inhibitor inactive.
CC(Oc1ccccc1F)C(=O)N1CCC(c2nc3ccccc3o2)CC1 (configuration not stated) was read as Sm TGR block inactive and TbPYK inhibitor inactive.
`CCOC(=O)c1c(C)c(C(=O)Nc2cc(F)ccc2F)c(C)n1C` gave Giardia FBPA inh inactive, Shiga inhibitor inactive, CHX counter inactive, Sm TGR block inactive, LmPK inhibitor inactive and TbPYK inhibitor inactive.
For COc1ccc2c(c1)cc1c(=O)n(CC(=O)NC3CCCCC3)nc(C)n12 the results were Sm TGR block inactive and TbPYK inhibitor inactive.
`CCCCC(=O)Nc1cccc(-c2nc3ncccc3o2)c1C` gave Giardia FBPA inh inactive, Shiga inhibitor inactive, CHX counter 15, Sm TGR block inactive, LmPK inhibitor inactive and TbPYK inhibitor inactive.
`C/C(=N\NC(=O)c1ccc2c(c1)OCO2)c1ccco1` gave Giardia FBPA inh inactive, Shiga inhibitor inactive, CHX counter inactive, Sm TGR block inactive, LmPK inhibitor inactive and TbPYK inhibitor inconclusive.
For CN(C)c1ccc(C(=O)NN2C(=O)c3ccccc3C2=O)cc1 the results were Giardia FBPA inh inactive, Shiga inhibitor inactive, CHX counter 15, Sm TGR block inactive, LmPK inhibitor inactive and TbPYK inhibitor inactive.
For CCOc1ccc(CCNC(=O)/C=C/c2ccco2)cc1OCC the results were Shiga inhibitor inactive, CHX counter inactive, Sm TGR block 6.3µM, LmPK inhibitor inactive and TbPYK inhibitor inactive.
Screening CCOC(=O)c1c(NC(NC(=O)C(C)C)C(Cl)(Cl)Cl)sc2c1CCC2 (configuration not stated) returned Giardia FBPA inh inactive, Shiga inhibitor inactive, CHX counter 15.5, Sm TGR block inactive, LmPK inhibitor inactive and TbPYK inhibitor inactive.
Screening COc1ccccc1-c1cnc(C(O)c2cc(C)c(OC)c(C)c2)[nH]1 (configuration not stated) returned TbPYK inhibitor inactive.
Screening COc1cc2c(cc1NC(=O)CSc1nccn1C)oc1ccccc12 returned Giardia FBPA inh inactive, Shiga inhibitor 68.2, CHX counter 43.3, Sm TGR block inactive, LmPK inhibitor inactive and TbPYK inhibitor inactive.
Cc1ccccc1OCc1nc2c3cnn(-c4ccccc4Br)c3ncn2n1 was read as Sm TGR block inactive and TbPYK inhibitor inactive.
Screening c1ccc(COc2ccc(OCCCCN3CCCC3)cc2)cc1 returned Giardia FBPA inh inactive, Shiga inhibitor 82, CHX counter 19, Sm TGR block inactive, LmPK inhibitor inactive and TbPYK inhibitor inactive.
`COc1cc2c(cc1OC)C1=C(C#N)CCC(=NC(=O)c3ccc(Cl)cc3)N1CC2` gave Giardia FBPA inh inactive, Shiga inhibitor inactive, CHX counter inactive, Sm TGR block inactive, LmPK inhibitor inactive and TbPYK inhibitor inactive.
Cc1ccc(C)c(NC(=O)C2CCN(S(=O)(=O)c3c(C)noc3/C=C/c3cccs3)CC2)c1 was read as Sm TGR block inactive and TbPYK inhibitor inactive.
`CC(C)Oc1ccc(CNC(=O)CCCn2c(=O)c3cccn3c3ccccc32)cc1` gave Sm TGR block inactive and TbPYK inhibitor inactive.
`CC(C)=CCCC(C)NC(=O)NC1CCCCC1` (configuration not stated) gave Giardia FBPA inh inactive, Shiga inhibitor inactive, CHX counter 23, Sm TGR block inactive, LmPK inhibitor inactive and TbPYK inhibitor inactive.
For O=C(Nc1cc(-c2nc3ccccc3s2)ccc1Cl)c1ccc2c(c1)OCO2 the results were Shiga inhibitor 52, CHX counter 27, Sm TGR block inactive, LmPK inhibitor inactive and TbPYK inhibitor inactive.
`O=C(NCc1ccccc1)c1ccc2nc(-c3ccco3)c(-c3ccco3)nc2c1` gave Giardia FBPA inh inconclusive, Shiga inhibitor inactive, CHX counter inactive, Sm TGR block 1.4µM, LmPK inhibitor inactive and TbPYK inhibitor inconclusive.
For O=C(Nc1ccc(F)c(Cl)c1)N1CCC(CN2CCc3ccccc3C2)CC1 the results were Sm TGR block inactive and TbPYK inhibitor inactive.
Screening COc1cc(/C=N/NC(=O)Cn2nnc3ccccc32)ccc1O returned Giardia FBPA inh inactive, Shiga inhibitor inactive, CHX counter inactive, Sm TGR block inactive, LmPK inhibitor inactive and TbPYK inhibitor inactive.
Screening Cc1ccc(OCC(=O)c2ccc(Cl)s2)c([N+](=O)[O-])n1 returned Giardia FBPA inh inconclusive, Shiga inhibitor inactive, CHX counter inactive, Sm TGR block 3.5µM, LmPK inhibitor inactive and TbPYK inhibitor inactive.
Screening COc1cccc(/C=N\NC(=O)Cn2nnc3ccccc32)c1O returned Giardia FBPA inh inactive, Shiga inhibitor 76, CHX counter 27, Sm TGR block inactive, LmPK inhibitor inactive and TbPYK inhibitor inactive.
`CCc1ccccc1NC(=O)c1nc2nc(C)cc(C(F)F)n2n1` gave Sm TGR block inactive and TbPYK inhibitor inactive.
Screening C/C(=N\NC(=O)C1CC1)c1ccc(Cl)cc1 returned Giardia FBPA inh inactive, Shiga inhibitor inactive, CHX counter inactive, Sm TGR block inactive, LmPK inhibitor inactive and TbPYK inhibitor inactive.
Screening c1ccc(COc2cccc(CNCc3cccs3)c2)cc1 returned Giardia FBPA inh inactive, Shiga inhibitor inactive, CHX counter 23.6, Sm TGR block inactive, LmPK inhibitor inactive and TbPYK inhibitor inactive.
For Cc1nn(-c2ccc(C(F)(F)F)cn2)c(C)c1Oc1ccccc1O the results were Giardia FBPA inh inactive, Shiga inhibitor inactive, CHX counter 23.2, Sm TGR block inactive, LmPK inhibitor inactive and TbPYK inhibitor inactive.
Screening CC(C)c1cc(CNC(=O)CCc2nnc(CCCc3ccccc3)o2)on1 returned Giardia FBPA inh inactive, Shiga inhibitor 57.5, CHX counter 30.4, Sm TGR block inactive, LmPK inhibitor inactive and TbPYK inhibitor inactive.
